# Source: PubChem BioAssay (several laboratories)
# CYP2C9 activ: human CYP2C9 activators, primary screen, biochemical, luminescence. Cytochrome P450 2C9 (Homo sapiens), P11712. recombinant CYP2C9, luciferin-H conversion; stronger effect = higher value; factor 1 = untreated enzyme, 0 = blocked. activation factor at 5 µM. 96,000 compounds, 1.4% hits;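 active = activation factor of 2 or more for CYP2C9 at a 5 µM dose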;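 note: 0 = sulfaphenazole-blocked wells and 1 = vehicle-only wells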
# CYP2C9 inh: blockers of cytochrome P450 2C9 activity – biochemical, luminescence, ADME assay, primary screen; AID 777, 2007; inhibition, % at 5 µM; P11712; CYP2C9 Supersomes, luciferin-H conversion; 96,000 compounds, 20% hits;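 active = blocking of liver enzyme CYP2C9 beyond about 50% at 5 µM, limit read from the data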
# CYP2C19 inhib: blockers of cytochrome P450 2C19 activity – biochemical, luminescence, ADME assay, primary screen; P33261; CYP2C19 Supersomes, luciferin-H EGE luminescence, 30 min; inhibition, % at 5 µM; 96,000 compounds, 21% hits;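 active = CYP2C19 inhibition above a set limit at 5 µM in the primary screen, cut at about 50% in these data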;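 note: plate controls were negative control wells for no effect and 2.5 mM tranylcypromine positive control for full effect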
# D1 mod: D1 CRE-luciferase signal change, two-sided – cell-based, HEK293 D1, dopamine EC30, D1 allosteric modulator project, primary screen. dopamine EC30 potentiation; actives deviate in either direction. 58,000 compounds, 5.9% hits. D(1A) dopamine receptor (Homo sapiens), P21728. AID 641, 2007. B-score at 10 µM;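 active = luminescence count or its row- and column-corrected plate score outside the 99.7% band of the plate's sample wells, on either side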
# CYP2C19 act: human CYP2C19 activators, primary screen, biochemical, luminescence. AID 1025, 2008. 96,000 tested, under 10 active. activation factor at 5 µM. recombinant CYP2C19, luciferin-H EGE luminescence; stronger effect = higher value; 0 = fully inhibited enzyme, 1 = untreated enzyme;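 active = activation factor of at least 2 at 5 µM in the primary screen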;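 note: 0 = wells with 2.5 mM tranylcypromine and 1 = vehicle-only wells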
# hDAT+cocaine: changed hDAT dopamine uptake under cocaine IC80, either direction, primary screen, cocaine antagonist project, cell-based, LLC-PK1 hDAT, [14C]-dopamine uptake, MLSMR | Sodium-dependent dopamine transporter (Homo sapiens), Q01959 | B-score at 10 µM | 110,000 compounds, 1.3% hits | LLC-PK1 hDAT cells, [14C]-dopamine uptake with cocaine IC80; actives deviate in either direction;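 active = Z score or B-score, a plate-position-corrected score, falls beyond the plate's 99.7% confidence bounds, in either direction; inactive = both scores lie inside the 99.7% bounds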;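 note: scored against the spread of the other compound wells on the same plate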
# Target sequence (Q01959 whole entry, looked up): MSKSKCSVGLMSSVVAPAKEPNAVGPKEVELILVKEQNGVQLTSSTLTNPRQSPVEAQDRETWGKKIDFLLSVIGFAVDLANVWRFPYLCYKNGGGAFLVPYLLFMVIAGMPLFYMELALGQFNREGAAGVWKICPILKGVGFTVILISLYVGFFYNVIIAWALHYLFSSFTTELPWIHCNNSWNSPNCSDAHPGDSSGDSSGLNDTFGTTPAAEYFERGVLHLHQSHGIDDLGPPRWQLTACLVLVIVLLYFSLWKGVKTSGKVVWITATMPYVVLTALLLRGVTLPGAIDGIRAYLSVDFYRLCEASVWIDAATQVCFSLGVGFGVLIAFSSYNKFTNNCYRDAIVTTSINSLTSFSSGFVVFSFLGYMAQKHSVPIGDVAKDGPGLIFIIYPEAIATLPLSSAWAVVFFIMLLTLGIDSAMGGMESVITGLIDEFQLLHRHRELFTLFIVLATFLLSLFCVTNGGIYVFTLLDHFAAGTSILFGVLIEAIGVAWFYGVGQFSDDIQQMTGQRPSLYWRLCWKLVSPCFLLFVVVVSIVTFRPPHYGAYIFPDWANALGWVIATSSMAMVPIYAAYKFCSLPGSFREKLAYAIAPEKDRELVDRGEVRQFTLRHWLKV
# Starred values were filed as active, the others as inactive; . = no result given. The list is not random: actives were taken first. Their share in the collection is about 28%.
SMILES,CYP2C9 activ,CYP2C9 inh,CYP2C19 inhib,D1 mod,CYP2C19 act,hDAT+cocaine
CC(C)C1C(c2ccccc2)N(C)C(c2ccccc2)CC1(O)c1ccccc1 (stereo not drawn),1.1,-5,-2,.,1,-1.7
CCOC(=O)c1sc(NS(=O)(=O)c2ccc(C)cc2)nc1C,0.2,77*,42,.,0.6,-0.42
O=C(CCn1c(SCC(=O)NCc2ccco2)nc2ccccc2c1=O)NCCc1ccccc1,0.1,85*,77*,-1,0.2,-0.81
CC(C)NC(=O)CSc1nc2ccccc2c(=O)n1CCCOC(C)C,0.5,54*,18,-0.0087,0.8,0.7
CN(C)/C=N/c1c(C(=O)NCc2ccccc2)nnn1Cc1ccccc1,0.9,6,0,0.039,1,0.029
CCCc1nc(SCC(=O)N2CCCC2)c2ccccc2n1,0.8,20,12,1.4,0.9,0.37
Cc1ccc(Sc2nc(-c3ccccc3)ccc2C#N)cc1,0.8,19,-1,.,1,-0.28
O=C(COc1ccccc1)Nc1cccc2c1CCCC2,2.1*,-106,11,.,0.9,0.32
CCOC(=O)c1sc2cc([N+](=O)[O-])cc(SCC(C)C)c2c1N,0.8,17,-7,.,1.1,-0.73
Cn1c(COc2ccccc2)nnc1SCc1nc2ccccc2[nH]1,0.9,6,35,0.49,0.6,-0.51
CC1(C)CC(=O)c2cnc(NC(=O)CSc3nc4ccccc4o3)nc2C1,.,.,.,-0.0083,.,-0.19
CCn1c(Cn2nnc(-c3ccccc3)n2)nnc1SCC(=O)Nc1cccc(C)c1C,0.4,57*,68*,-0.29,0.3,-0.087
COc1cccc(CNC(=O)CCS(=O)(=O)c2cccc3nonc23)c1,1.2,-19,42,-0.028,0.6,-0.17
COc1ccc(C)cc1-n1nnnc1SCC1CCCCO1 (stereo not drawn),0.3,73*,100*,-1,0,1.3
Cc1cccc(OCc2nnc(SCc3nc4ccccc4c(=O)[nH]3)o2)c1,0.5,48,54*,-0.02,0.5,0.16
COC(=O)C1=C(C)NC(=O)C1(Nc1ccc(Cl)cn1)C(F)(F)F (stereo not drawn),1,4,70*,0.8,0.3,-1.5
CC(C)Oc1ccc(C(=O)N(Cc2ccco2)C2CCS(=O)(=O)C2)cc1 (stereo not drawn),1,-1,7,-0.68,0.9,0.63
O=C(Nc1ccncc1)c1ccc2c(c1)OCCO2,0.5,50*,77*,-0.45,0.2,0.96
CCc1ccc(C2=NN(c3ccc(S(N)(=O)=O)cc3)C(c3ccc(F)cc3)C2)cc1 (stereo not drawn),0.6,38,45,.,0.6,0.21
COc1ccc(N=C2SC(C(=O)Nc3ccc4c(c3)OCO4)CC(=O)N2C)cc1 (stereo not drawn),0.3,73*,49,0.11,0.5,-0.64
COCc1c(C(=O)OCC(=O)N2c3ccccc3CC2C)oc2ccccc12 (stereo not drawn),1.1,-8,53*,-0.31,0.5,-0.15
CCOc1ccc(N(CC(=O)NCc2ccco2)S(C)(=O)=O)cc1,0.8,20,4,-0.028,1,-1.1
CCCC(=O)NC(c1ccc(OC)c(OC)c1)c1c(O)ccc2ccccc12 (stereo not drawn),0.3,71*,74*,.,0.3,0.64
Cc1cc(NC2CCCCC2)nc(-c2ccccc2O)n1,0.4,57*,7,.,0.9,-0.029
CCC(=O)Nc1ccc(F)c(Cl)c1,1.1,-6,5,0.11,1,-0.31
SMILES,CYP2C9 activ,CYP2C9 inh,CYP2C19 inhib,D1 mod,CYP2C19 act,hDAT+cocaine
O=C(COC(=O)c1ccccn1)NC1CCCCC1,0.2,77*,28,.,0.7,-1.7
COc1cc(C(=O)Oc2c(CN3CCOCC3)cc(Cl)c3cccnc23)cc(OC)c1OC,0.6,37,66*,2.5,0.3,.
CC(=O)CCc1ccc2oc(C(=O)O)c(C)c2c1,1,4,1,-0.78,1,-1.9
Cc1ccccc1Cn1c2ccccc2c2cnn(CC(=O)N3CCN(c4ccccc4)CC3)c(=O)c21,0.6,37,62*,.,0.4,1.2
COc1ccc(NC(=O)c2ccccc2NS(C)(=O)=O)cc1OC,0.4,57*,1,1.1,1,-1.3
O=C(CNS(=O)(=O)c1ccc2ccccc2c1)OCC(=O)c1ccc(Br)s1,2.3*,-132,29,.,0.7,0.27
O=C(c1cccc(F)c1)N1CCN(c2cccc(C(F)(F)F)c2)CC1,0.2,81*,88*,-0.031,0.1,-0.086
O=C(c1csc2c1CCCC2)N1CCN(c2ccc(F)cc2)CC1,.,.,.,.,.,-0.048
O=C(c1ccc(Br)cc1)C1CCc2occc2C1=O (stereo not drawn),0.3,66*,97*,0.9,0,-0.45
N=c1c(C(=O)NCc2ccco2)cc2c(=O)n3ccccc3nc2n1CCc1ccccc1,0.8,17,18,-3,0.8,4.1*
Cc1nc(Nc2nc3ccccc3o2)nc2c1CCC2,0.9,6,29,-6.1*,0.7,0.56
O=C1CSC(c2ccccc2)N1c1nnc(C23CC4CC(CC(C4)C2)C3)s1 (stereo not drawn),0.9,14,14,.,0.9,-1.3
CCC(=O)N1CCc2cc(S(=O)(=O)CCC(=O)NCc3cccs3)ccc21,1,4,2,1.5,1,0.0095
CCCc1[nH]c(=O)c(C#N)c2c1CCCC2,0.9,14,-1,.,1,0.8
Cc1cccc2sc(NC(=O)CNS(=O)(=O)c3ccc(Br)s3)nc12,1.4,-42,65*,2.4,0.3,-0.76
COc1cc2c(c(OC)c1OC)-c1c(cc3c(c1OC)OCO3)C1OC2[C@@H](C)[C@H]1C (stereo partly drawn),.,.,.,.,.,0.66
O=C(NC1CCCC1)C(c1ccncc1)N(Cc1cccs1)C(=O)c1csnn1 (stereo not drawn),0.5,54*,37,0.071,0.6,-0.9
COc1ccc(NC(=O)c2cc3c(-c4ccc(OC)c(OC)c4)nn(C)c3s2)cc1OC,0.3,74*,57*,.,0.4,1.1
Cn1nc(C(F)(F)F)c(C(=O)Nc2ccc(F)cc2F)c1Sc1ccc(Cl)cc1,0.8,24,61*,.,0.4,-0.29
CCN(CC)S(=O)(=O)c1ccc(Nc2nc3ccccc3n3nnnc23)cc1,0.4,63*,23,-0.69,0.8,0.079
